These results are taken from PubChem BioAssay (Tox21).

Molecules are shown by their SMILES. Inconclusive results are not listed. Unmarked numbers belong to inactive results. Activity calls are given as the source filed them. Unless noted, calls follow the shape of the dose curve; as a rule, active = well fitted curve in the direction sought with a large enough effect in the repeat runs; inconclusive = weak or mixed curves; inactive = no such curve, though single readings can be large; an effect the other way counts as inactive or inconclusive.

A short description of assay [1]: qHTS assay to identify small molecule antagonists of the retinoid acid receptor (RAR) signaling pathway - cell viability counter screen (AID 1159551). Also: nearly all actives have a fitted effect of over 35% in size. The method in brief:
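Viability of C3RL4 cells is quantified from ATP by luminescence after 6 h treatment at 37 C with compounds and 1 uM retinol.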

A short description of assay [2]: qHTS assay to identify small molecule agonists of the retinoic acid receptor (RAR) signaling pathway (AID 1159553). An outline of the steps: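 Compounds dissolved in DMSO were pinned onto C3RL4 cells seeded the previous day, and plates were held 6 hr at 37 C. RARE-driven luciferase output was then read by luminescence.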
Assay [3] can be described thus: qHTS assay to identify small molecule antagonists of the estrogen related receptor (ERR) signaling pathway from Tox21 library - cell viability counter screen (AID 1224834). Also: nearly all actives have a fitted effect of over 30% in size. Also: potency is read from the fitted curve at half-maximal effect. The method in brief: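 In this quantitative HTS format, ERR cells receive compounds in DMSO and are incubated for 17.5 h at 37 C. Live-cell protease activity is then detected with CellTiter-Fluor.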

The target of assay [4] is Luciferin 4-monooxygenase (Photinus pyralis) (UniProt P08659). Put plainly: qHTS assay to identify small molecule inhibitors of firefly luciferase (AID 1224835). Also: series mostly up to about 120 µM; nearly all actives have a fitted effect of over 25% in size. The method in brief: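 Biochemical qHTS: compounds run as interplate titrations against purified firefly enzyme, with D-luciferin and ATP each at its KM concentration. Light output recorded by CCD imaging.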
Luciferin 4-monooxygenase (Photinus pyralis), sequence (P08659 whole entry, looked up): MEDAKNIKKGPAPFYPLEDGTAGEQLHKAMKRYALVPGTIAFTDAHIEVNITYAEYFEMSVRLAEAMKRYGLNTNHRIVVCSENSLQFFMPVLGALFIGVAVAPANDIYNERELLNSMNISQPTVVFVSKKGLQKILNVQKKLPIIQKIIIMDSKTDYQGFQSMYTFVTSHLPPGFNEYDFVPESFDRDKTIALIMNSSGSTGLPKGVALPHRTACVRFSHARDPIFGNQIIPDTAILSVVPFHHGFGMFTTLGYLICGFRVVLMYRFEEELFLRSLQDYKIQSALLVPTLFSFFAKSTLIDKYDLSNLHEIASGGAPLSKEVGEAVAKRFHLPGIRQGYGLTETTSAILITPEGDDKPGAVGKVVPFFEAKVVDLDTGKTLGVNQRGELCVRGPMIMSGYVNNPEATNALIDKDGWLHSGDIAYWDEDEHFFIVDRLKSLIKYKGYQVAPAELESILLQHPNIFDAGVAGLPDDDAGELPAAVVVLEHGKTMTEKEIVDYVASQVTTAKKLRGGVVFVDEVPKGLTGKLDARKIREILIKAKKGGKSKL
Assay [5] can be described thus: qHTS assay to identify small molecule agonists of the constitutive androstane receptor (CAR) signaling pathway - cell viability counter screen (AID 1224836). Also: nearly all actives have a fitted effect of over 45% in size. Also: potency is read from the fitted curve at half-maximal effect. An outline of the steps:
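HepG2-CYP2B6-hCAR, 2500 cells/well, 4 h pre-incubation; cpd 15 conc + PK11195 0.75 uM final; 23 h, 37 C/5% CO2; CellTiter-Fluor, fluorescence.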

A short description of assay [6]: qHTS assay to identify small molecule antagonists of the constitutive androstane receptor (CAR) signaling pathway - cell viability counter screen (AID 1224837). Also: nearly all actives have a fitted effect of over 45% in size. Also: potency is read from the fitted curve at half-maximal effect. The method in brief: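 In quantitative HTS format, compounds at 15 concentrations were applied to HepG2 cells double-transfected with hCAR and CYP2B6-2.2kb under 50 nM CITCO stimulation; live-cell protease activity was read after 23 hr via CellTiter-Fluor.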

The target in assay [7] is Nuclear receptor subfamily 1 group I member 3 (Homo sapiens) (UniProt Q14994). Put plainly: qHTS assay to identify small molecule antagonists of the constitutive androstane receptor (CAR) signaling pathway (AID 1224838). Also: nearly all actives have a fitted effect of over 40% in size. Also: potency is read from the fitted curve at half-maximal effect. An outline of the steps:
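CITCO-stimulated (50 nM final) HepG2 cells stably transfected with hCAR and CYP2B6-2.2kb luciferase were exposed to compounds at 15 concentrations for 24 h at 37 C/5% CO2. A luciferase reagent was added and luminescence recorded after 30 min.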

Assay [8] can be described thus: qHTS assay to identify small molecule antagonists of the estrogen related receptor signaling pathway with the pleiotropic PPARgamma coactivator (PGC) from Tox21 10K library - cell viability counter screen (AID 1224840; active = well fitted cell-killing curve with a large enough effect in the repeat runs, not every such curve was filed as active; also: nearly all actives have a fitted effect of over 40% in size; also: potency is read from the fitted curve at half-maximal effect). An outline of the steps:
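Viability counter screen, PGC/ERR cells: 17.5 h compound exposure at 37 C, CellTiter-Fluor fluorescence endpoint.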

Assay [9] in a line: qHTS assay to identify small molecule antagonists of the retinoic acid receptor (RAR) signaling pathway (AID 1159552; also: nearly all actives have a fitted effect of over 50% in size). The method in brief: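 Cells of the C3RL4 line were seeded, incubated overnight, then dosed with compounds in DMSO followed immediately by retinol (1 uM final). Six hours later luciferase detection reagent went in; signal was measured after 30 min at RT.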
Assay [10] deals with Nuclear receptor subfamily 1 group I member 3 (Homo sapiens) (UniProt Q14994). Put plainly: qHTS assay to identify small molecule agonists of the constitutive androstane receptor (CAR) signaling pathway (AID 1224839). Also: nearly all actives have a fitted effect of over 15% in size. Also: potency is read from the fitted curve at half-maximal effect. The method in brief: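 HepG2-CYP2B6-hCAR cells, 2500/well, 4 h pre-incubation; compounds 15 conc.; PK11195 0.75 uM final; 24 h, 37 C/5% CO2; ONE-Glo luciferase read.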
Nuclear receptor subfamily 1 group I member 3 (Homo sapiens), sequence (Q14994 whole entry, looked up): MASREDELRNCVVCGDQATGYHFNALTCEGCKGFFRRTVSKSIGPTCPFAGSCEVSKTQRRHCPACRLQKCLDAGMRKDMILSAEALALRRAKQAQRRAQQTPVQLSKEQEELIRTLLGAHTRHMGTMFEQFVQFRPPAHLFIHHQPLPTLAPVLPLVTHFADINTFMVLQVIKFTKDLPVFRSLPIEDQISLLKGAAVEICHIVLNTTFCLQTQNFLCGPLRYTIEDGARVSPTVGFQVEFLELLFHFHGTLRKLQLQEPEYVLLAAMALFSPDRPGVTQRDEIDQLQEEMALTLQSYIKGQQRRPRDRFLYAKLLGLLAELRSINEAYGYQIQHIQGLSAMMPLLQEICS

Assay [11] is described as follows: qHTS assay to identify small molecule antagonists of the estrogen related receptor signaling pathway with the pleiotropic PPARgamma coactivator (PGC) from Tox21 10K library (AID 1224841; call rule not given here; also: series mostly up to about 92 µM; actives are mostly falling curves and most rising ones were filed inactive; nearly all actives have a fitted effect of over 50% in size). An outline of the steps: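 In the PGC/ERR line, DMSO solutions of test chemicals are pin-delivered to 2,000 cells/well six hours after dispensing. Following eighteen hours' incubation, One-Glo reagent is added and luminescence recorded.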

Assay [12] can be described thus: qHTS assay to identify small molecule agonists of the estrogen related receptor signaling pathway with the pleiotropic PPARgamma coactivator (PGC) from Tox21 10K library (AID 1224842). Also: nearly all actives have a fitted effect of over 15% in size. An outline of the steps: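 PGC/ERR reporter cell line, 2,000 cells per well, incubated 6 h at 37 C before 23 nL compound in DMSO was added. After 18 h at 37 C, One-Glo luminescence read following 30 min at room temperature.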

Assay [13] can be described thus: qHTS assay to identify small molecule agonists of the RXR signaling pathway - cell viability counter screen (AID 1159529).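 Also: HEK 293T cells carrying an RXR-alpha UAS beta-lactamase reporter; series mostly up to about 77 µM; nearly all actives have a fitted effect of over 50% in size.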 The method in brief: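 HEK 293T RXRa-bla cells, 2% CS-FBS; 5 h settle; cpd 16 h 37 C, 5% CO2; CellTiter-Glo 30 min RT, luminescence. Tetraoctyl ammonium bromide as positive control.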
For assay [14], the target named is Thyrotropin receptor (Homo sapiens) (UniProt P16473). Put plainly: qHTS assay to identify small molecule agonists of the thyroid stimulating hormone receptor (TSHR) signaling pathway (AID 1224843; calls by dose curve; also: nearly all actives have a fitted effect of over 45% in size). An outline of the steps:
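Agonist-mode screen: TSHR HEK293 cells received test chemicals for half an hour at room temperature, then HTRF cAMP detection reagents for one hour prior to fluorescence measurement. Each chemical ran as a 15-concentration series, triplicated.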

Thyrotropin receptor (Homo sapiens), sequence (P16473 whole entry, looked up): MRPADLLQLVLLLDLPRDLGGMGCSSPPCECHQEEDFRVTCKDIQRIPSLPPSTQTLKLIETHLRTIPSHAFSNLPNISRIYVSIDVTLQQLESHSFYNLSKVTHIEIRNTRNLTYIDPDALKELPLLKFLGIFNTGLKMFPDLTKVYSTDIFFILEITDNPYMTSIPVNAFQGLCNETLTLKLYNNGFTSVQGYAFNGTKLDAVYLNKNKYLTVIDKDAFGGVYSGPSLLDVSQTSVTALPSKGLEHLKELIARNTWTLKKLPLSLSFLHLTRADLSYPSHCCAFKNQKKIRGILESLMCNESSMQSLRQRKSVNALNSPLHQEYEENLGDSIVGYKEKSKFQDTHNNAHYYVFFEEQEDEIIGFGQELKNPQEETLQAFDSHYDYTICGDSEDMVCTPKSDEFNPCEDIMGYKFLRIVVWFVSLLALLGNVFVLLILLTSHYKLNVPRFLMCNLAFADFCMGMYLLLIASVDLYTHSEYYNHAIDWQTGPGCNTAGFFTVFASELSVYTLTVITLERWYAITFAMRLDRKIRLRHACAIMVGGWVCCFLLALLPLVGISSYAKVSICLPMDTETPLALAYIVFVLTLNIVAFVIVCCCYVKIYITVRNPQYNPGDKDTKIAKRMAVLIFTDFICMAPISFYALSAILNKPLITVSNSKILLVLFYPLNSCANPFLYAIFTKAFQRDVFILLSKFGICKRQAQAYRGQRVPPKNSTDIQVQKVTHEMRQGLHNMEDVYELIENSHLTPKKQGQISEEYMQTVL

Turning to `COc1ccc(S(=O)(=O)N2C(=O)[C@@](c3ccccc3OC)(N3C[C@H](O)C[C@H]3C(=O)N(C)C)c3cc(Cl)ccc32)c(OC)c1`, the Potency entry in [1], in [2], in [4] and in [7] was “inactive” throughout. Also, the Potency in [3] was 30.6 µM (active); in assay [5] it was 30.6 µM (active); in assay [6], 24.3 µM (active); in [8], 30.6 µM (active).
In the case of `CCCCCCCCCCO[C@@H]1O[C@H](CO)[C@@H](O)[C@H](O)[C@H]1O`, the Potency result in assay [1], in [9], in assay [2], in assay [3], in assay [4] and in assay [5] was “inactive” each time. The Potency result in [6], in assay [7], in assay [10] and in [8] was “inactive” throughout.
In the case of `CN1CCC(=C2c3ccccc3Sc3ccccc32)CC1`, the Potency result in assay [1], in assay [2], in assay [4], in assay [5], in assay [6] and in [7] was “inactive” in each case. For the same compound, the Potency result in assay [8], in assay [11] and in [12] was “inactive” each time.
In the case of `CCCCCCCCCCCCN1CCCCCC1=O`, the Potency result in assay [1], in assay [9], in assay [2], in [3], in assay [4] and in [5] was “inactive” in each case. Besides, the Potency result in [6], in [7], in assay [8] and in [12] was “inactive” each time. The Potency in [10] was 61.1 µM (active).
For `O=C(OCCCCCCOC(=O)c1ccccc1)c1ccccc1`, the Potency entry in [1], in [9], in [3], in assay [4], in assay [5] and in [6] was “inactive” throughout. The Potency entry in assay [7], in assay [10], in assay [8], in assay [11] and in assay [12] was “inactive” throughout.
For `Nc1cccc(S(=O)(=O)c2cccc(N)c2)c1`, the Potency result in assay [13], in [3], in [4], in assay [5], in [6] and in [7] was “inactive” in each case. In addition, the Potency result in [10], in assay [8], in assay [11], in assay [12] and in [14] was “inactive” each time.
Turning to `COc1ccc(C(=O)N2CCN(CC(=O)N3CCOCC3)CC2)cc1`, the Potency entry in assay [13], in assay [3], in [4], in assay [5], in [6] and in assay [8] was “inactive” each time. Also, in [12], the Potency entry was “inactive”.
As for `C[C@H](CCC(=O)O)[C@H]1CC[C@H]2[C@@H]3CC[C@@H]4C[C@H](O)CC[C@]4(C)[C@H]3C[C@H](O)[C@]12C`, the Potency entry in assay [1], in assay [9], in assay [2], in assay [4], in assay [5] and in assay [6] was “inactive” each time. The Potency entry in assay [7] was “inactive”.
Take `Nc1ncn([C@H]2C[C@H](O)[C@@H](CO)O2)c(=O)n1`: the Potency result in [13], in assay [3], in assay [5], in assay [6], in assay [7] and in assay [8] was “inactive” each time.
For `Cc1oc2c(NC(=O)c3c(Cl)cccc3Cl)cccc2c1C(C)(C)O`, the Potency result in assay [1], in [2], in [4], in assay [5], in assay [6] and in assay [10] was “inactive” in each case. Also, the Potency entry in assay [12] is “inactive”. The Potency was 43.3 µM (active) in assay [3] and 5.45 µM (active) in assay [7].
For the compound `CC1=CC=C(C(C)C)CC1`, the Potency result in assay [13], in [3], in [4], in assay [5], in assay [6] and in assay [7] was “inactive” each time. In addition, the Potency result in assay [8] was “inactive”.
For `N=c1ccn2c(n1)O[C@H]1[C@H](O)[C@@H](CO)O[C@H]12`, the Potency result in assay [13], in [3], in assay [4], in [5], in [6] and in [8] was “inactive” each time. In addition, the Potency result in assay [11], in assay [12] and in assay [14] was “inactive” each time.
